Screening results as filed in PubChem BioAssay.
A selection: hits, their analogues and other compounds. The true share with any hit is near 5.7%.
hgDAF12 agonist: hgDAF-12 agonism, primary luciferase screen | HEK293 GAL4-hgDAF12 UAS-luciferase reporter, agonist luminescence; normalized to butyrate control | activation, % at 6.8 µM | actives 1.8% (n = 370,000);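 active means activation above a cutoff set at the mean of all screened compounds plus 3 SD, cut at about 10% in these data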;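 further: 0% = DMSO wells and 100% = sodium butyrate wells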
hcDAF12 agonist: activates DAF-12 receptor from parasite H. contortus | HEK293 hcDAF-12 lit1-tk-luc reporter, luminescence; 0% DMSO, 100% Δ7-dafachronic acid | activation, % at 6.8 µM | actives 1.4% (n = 370,000) | AID 652067;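 active means activation above the mean of all tested compounds plus 3 SD, cut at about 5.5% in these data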;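 further: 100% = response to 3 µM Δ7-dafachronic acid high control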
AHR activator: activators of human aryl hydrocarbon receptor; P35869; AHR-responsive luciferase reporter cells, luminescence; activation, % at 5 µM; actives 2.5% (n = 320,000); AID 2796; in the data active means activation above about 47%;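 further: 0% = vehicle wells and 100% = reference agonist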
DAX1 inh-1: DAX1 (NR0B1) inhibition, primary screen | HEK293T StAR-luciferase reporter, SF-1/DAX-1 repression relief | inhibition, % at 6.8 µM | actives 1.1% (n = 370,000);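 active means inhibition above the mean over all tested compounds plus 3 SD, cut at about 3.6% in these data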;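 further: 0% = DAX-1 cells with DMSO and 100% = cells lacking DAX-1 with DMSO; higher inhibition means more luminescence from relief of DAX-1 repression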
DAX1 inh-2: NR0B1 (DAX1) inhibition | P51843 | HEK293 Gal4-DAX1 luciferase reporter, luminescence | inhibition, % at 6.75 µM | actives 0.99% (n = 340,000) | AID 504766;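 active means inhibition above the mean over all tested compounds plus 3 SD, cut at about 4.2% in these data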;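 further: 0% = DAX1-transfected cells with DMSO and 100% = empty-vector control cells with DMSO; inhibition shows as a rise in luminescence from relieved DAX1 repression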
Target sequence (P51843 207-470 limits assumed): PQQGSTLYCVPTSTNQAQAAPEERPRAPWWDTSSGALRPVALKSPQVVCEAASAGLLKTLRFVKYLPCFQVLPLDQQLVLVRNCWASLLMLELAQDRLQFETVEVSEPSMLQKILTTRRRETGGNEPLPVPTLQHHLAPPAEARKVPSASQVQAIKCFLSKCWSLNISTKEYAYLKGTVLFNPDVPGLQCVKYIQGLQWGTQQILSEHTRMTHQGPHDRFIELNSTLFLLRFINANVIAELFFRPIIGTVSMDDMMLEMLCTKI
ssDAF12 agonist: activators of S. stercoralis DAF-12 nuclear receptor; HEK293 ssDAF-12/GRIP1 lit1-tk-luc reporter, luminescence; % of 3 µM dafachronic acid response; activation, % at 6.8 µM; actives 1% (n = 370,000); AID 652126;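 active means activation above the mean over all tested compounds plus 3 SD, cut at about 0.9% in these data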;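 further: 0% = DMSO-only wells and 100% = 3 µM delta7-dafachronic acid wells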
LXRb hcDAF ctr: activates human LXR-beta, counter-screen for hcDAF-12 agonists | AID 743027 | shares compounds with hcDAF12 agonist | 3,400 tested, under 10 active | HEK293 Gal4-LXR tk-luc reporter, luminescence, 24 h; normalized: DMSO 0%, positive control 100% | activation, % at 6.8 µM;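 active means mean percent activation of the reporter above a cutoff set as the average over tested compounds plus their standard deviation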
Target sequence (P55055 whole entry, looked up, the tested form may be a part): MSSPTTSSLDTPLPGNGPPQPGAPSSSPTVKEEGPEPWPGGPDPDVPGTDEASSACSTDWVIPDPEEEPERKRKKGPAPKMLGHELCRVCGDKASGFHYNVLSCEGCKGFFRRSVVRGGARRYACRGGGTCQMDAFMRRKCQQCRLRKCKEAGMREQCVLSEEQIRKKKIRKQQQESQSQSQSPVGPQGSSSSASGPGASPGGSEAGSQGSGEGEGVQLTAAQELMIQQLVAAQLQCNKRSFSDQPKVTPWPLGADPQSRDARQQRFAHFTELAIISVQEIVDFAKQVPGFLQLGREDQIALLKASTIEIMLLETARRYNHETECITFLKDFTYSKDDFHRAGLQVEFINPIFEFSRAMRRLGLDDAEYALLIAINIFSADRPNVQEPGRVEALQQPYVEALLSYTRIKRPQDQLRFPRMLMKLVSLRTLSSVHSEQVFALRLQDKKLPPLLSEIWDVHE
hcDAF12 ag: hcDAF-12 agonism, confirmation assay. AID 743032. actives 61% (n = 3,400). activation, % at 6.8 µM. HEK293 hcDAF-12 lit1-tk-luc reporter, luminescence; % of Δ7-dafachronic acid response. shares compounds with hcDAF12 agonist;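 active means mean activation across triplicate tests above the threshold derived from the earlier primary screen, cut at about 5.5% in these data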;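 further: 0% = DMSO only wells and 100% = 3 µM Δ7-dafachronic acid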
Active calls of the source: *; / = not tested or not shown.

SMILES | hgDAF12 agonist | hcDAF12 agonist | AHR activator | DAX1 inh-1 | DAX1 inh-2 | ssDAF12 agonist | LXRb hcDAF ctr | hcDAF12 ag
Cn1c(C=O)c(-c2ccc3cc[nH]c3c2)c2ccccc21 | 4.2 | 7.7* | 34.2 | -0.1 | 3.1 | -0.1 | -0.2 | 5.5
O=C(O)c1ccc2c(c1Nc1ccccc1)C(=O)c1ccccc1C2=O | -0.4 | 7.5* | 22.2 | 0.4 | 4.4* | 0.5 | -0.3 | 2.8
COC(=O)c1scc(C)c1NC(=O)Cc1ccccc1 | 1.5 | -0.8 | -3.1 | -0.6 | 0.3 | -1.1 | / | /
CCc1ccc(OCC(=O)NC(C)(C)C)cc1 | -3.4 | 10.9* | 0.8 | -0.3 | -0.3 | -0.7 | -0.1 | -0.7
Cc1ccc(Nc2nc(-c3cccnc3)cs2)cc1Cl | 9.4 | 11.1* | 45.3 | 0.9 | 3.7 | 0.8 | 0.7 | 12.3*
CC(C)c1cc(C(=O)NCc2ccco2)no1 | 6.0 | 0.0 | 13.6 | 1.8 | 0.5 | -0.7 | / | /
Cc1ccc(-c2nc(NCc3cccnc3)c3ccccc3n2)cc1 | 0.1 | 6.8* | 21.6 | 0.5 | 0.2 | -0.2 | -0.3 | 4.4
Cc1ccc(-c2nc3c4ccccc4ccn3c2CN2CCCCC2)cc1 | 1.9 | 6.7* | 30.8 | -0.2 | 2.9 | 0.0 | -0.2 | 5.5
COCCNC(=O)c1cc(-c2ccc(-c3ccccc3)cc2)nc2ccccc12 | -4.0 | -1.7 | 38.5 | -4.7 | -0.7 | -1.6 | / | /
O=c1[nH][nH]c2c1[C@H](CCc1cccc(Cl)c1)O[C@H](C1CCCC1)C2 | -3.3 | -2.5 | / | 1.1 | / | -0.6 | / | /
CC(=O)Nc1ccc(NC(=O)CN(c2ccc(F)cc2)S(=O)(=O)c2ccc3c(c2)OCCO3)cc1 | -1.9 | -1.7 | 6.4 | 0.5 | 1.1 | -1.8 | / | /
CC(C)(C)c1ccc(C(=O)NCCC(=O)N2CCCC2)cc1 | 12.3* | 7.0* | 22.8 | 1.7 | 3.0 | 0.4 | 0.9 | 4.9
COc1cc(Cl)ccc1OCc1cc(C(=O)NC(C)Cc2cnccn2)no1 (stereo not given) | 12.6* | 8.5* | 33.2 | 2.6 | 1.8 | 1.5* | 0.8 | 6.0*
CCOC(=O)C1=CCN(S(=O)(=O)c2ccc(F)cc2)C1c1ccccc1 (stereo not given) | -1.2 | 7.7* | / | 0.1 | / | -1.6 | -0.1 | 0.9
CC(=O)c1c(C)nc(Nc2nc3ccccc3s2)nc1C | 8.7 | 11.3* | 27.9 | 0.6 | / | 1.6* | 1.6 | 13.1*
CCc1ccccc1NC(=O)COc1ccc2c(c1)OCO2 | 0.8 | -2.1 | 7.7 | 0.1 | 2.4 | -1.6 | / | /
CCOC(=O)c1ccc(S(=O)(=O)Nc2cc(C(=O)O)ccc2Cl)cc1 | -1.5 | 7.2* | 1.3 | 0.1 | 1.1 | -0.8 | -0.1 | 2.0
O=c1[nH]c2cc3c(cc2cc1CN(Cc1ccccc1)Cc1nnnn1Cc1ccco1)OCCO3 | 4.6 | 8.3* | / | 1.4 | -1.2 | 0.2 | -0.5 | -1.3
COCCN(C(=O)CSc1ccc2c(c1)OCCO2)c1c(N)n(CC(C)C)c(=O)[nH]c1=O | -1.4 | -0.1 | -0.5 | -0.2 | -0.8 | -1.2 | / | /
Cc1cc(C)c2c(N)c(C(=O)Nc3ccc([N+](=O)[O-])cc3)sc2n1 | 1.8 | 1.9 | 6.3 | 1.0 | 0.2 | -0.3 | / | /
c1nc(NCC2CCCCO2)c2cc(-c3ccc4c(c3)OCO4)ccc2n1 (stereo not given) | -0.6 | 6.9* | / | / | / | -1.2 | -0.2 | 2.3
C[C@@H]1CN([C@H](C)CO)C(=O)c2cc(NS(=O)(=O)c3ccccc3)ccc2O[C@@H](C)CCCCO[C@@H]1CN(C)Cc1ccc(Cl)c(Cl)c1 | -2.2 | 6.7* | / | 0.1 | / | -0.6 | -0.3 | 1.0
O=C(O)c1cc(-c2c[nH]c3ccccc23)nc2cc3ccccc3cc12 | 6.3 | 8.7* | 41.7 | 2.0 | / | 1.6* | 0.1 | 9.0*
CC(=O)c1c(C)nc(Nc2nc(C)c3cc(C)ccc3n2)nc1C | -1.6 | 0.1 | 5.6 | -0.1 | -0.9 | -2.3 | / | /
CC(NC(=O)COC(=O)CNS(=O)(=O)/C=C/c1ccccc1)c1ccccc1 (stereo not given) | 5.9 | -2.1 | 1.6 | 1.3 | 0.0 | -1.0 | / | /
SMILES | hgDAF12 agonist | hcDAF12 agonist | AHR activator | DAX1 inh-1 | DAX1 inh-2 | ssDAF12 agonist | LXRb hcDAF ctr | hcDAF12 ag
COC(=O)C1=C(C)N(Cc2cccc(C(F)(F)F)c2)C(=NCc2ccccc2C(F)(F)F)NC1c1ccc(Cl)cc1 (stereo not given) | 2.2 | -1.9 | / | -0.7 | / | -0.8 | / | /
COc1ccc(NCc2nc3ccccc3n2C)cc1 | 12.0* | 10.0* | 53.0* | 2.3 | 5.6* | 2.4* | 1.2 | 11.6*
C=C1[C@@H](OC(C)=O)C=C[C@@]2(C)C=CC(=O)[C@@](C)(OC(C)=O)[C@@H]2[C@@H](OC(C)=O)[C@]2(O)[C@@H](C)C(=O)O[C@H]2[C@H]1Cl | 0.2 | 1.8 | / | -0.6 | / | -0.8 | / | /
O=C(OCc1cn(Cc2ccc(F)c(F)c2)nn1)N1CCOCC1 | -2.6 | -0.2 | / | 0.3 | / | -1.5 | / | /
COc1ccc(Nc2cccc3ccccc23)cc1 | 4.6 | 6.9* | 77.1* | 0.6 | 0.4 | 1.3* | 0.5 | 6.5*
NC(=S)Nc1nc2ccccc2s1 | 9.7 | 7.9* | 19.2 | 1.6 | 0.2 | 0.8 | 0.5 | 7.0*
N/C(=N\OC(=O)c1ccc(Cl)cc1Cl)c1ccccc1 | 10.3 | 7.3* | 82.0* | 2.5 | 2.3 | 0.1 | 2.1 | 25.1*
NC(=O)C[n+]1cccc2ccccc21 | -1.2 | 4.6 | 9.2 | -0.2 | -0.1 | -0.6 | / | /
COc1cc(CNc2ccc(N3CCCC3)cc2)ccc1OCc1ccccc1 | 5.5 | 7.7* | 9.5 | -0.6 | 0.5 | 0.6 | 0.3 | 5.9*
O=C(Nc1cccc2cccnc12)c1ccc2sc([C@@H]3O[C@H](CO)[C@H](O)[C@H](O)[C@H]3O)nc2c1 | 1.1 | -0.4 | / | 0.7 | / | -1.0 | / | /
CC(=O)N1CCC(C(=O)Nc2ccc3c(c2)CCC3)CC1 | -0.8 | 0.7 | 2.5 | -0.1 | 3.9 | -1.2 | / | /
CCC(=O)Nc1cccc(NC(=S)NC(=O)c2ccc(Cl)cc2Cl)c1 | 8.0 | 0.0 | 22.8 | 1.1 | -0.8 | -0.5 | / | /
O=C(NCc1nnc2c(C(F)(F)F)cc(Cl)cn12)c1cccs1 | -2.1 | -1.4 | 9.7 | -0.1 | 0.9 | -0.7 | / | /
CCOc1cc(/C=N/NC(=O)c2ccncc2)ccc1OC(=O)c1ccccc1 | 2.9 | -0.6 | 12.9 | -1.1 | 0.7 | -0.8 | / | /
Cc1csc(NC(=O)CSc2sc3c(O)cc(=O)[nH]c3c2C#N)n1 | 0.2 | 6.6* | 14.5 | -0.1 | -1.0 | 0.3 | -0.1 | 2.5
FC(F)(F)c1ccccc1Cc1c(-c2cccc(Cl)c2)nc2c3ccccc3ccn12 | 4.8 | 8.3* | / | 1.6 | / | 1.6* | -0.2 | 4.0
CCN1CCCC1CNC(=O)c1cc2cc(F)ccc2[nH]1 (stereo not given) | 4.1 | 11.2* | 67.0* | 0.7 | 3.3 | 1.2* | -0.1 | 5.9*
